From PubChem BioAssay (EPA / NIEHS)
Inconclusive results are not listed. Some structures have more than one record in an assay (separate samples or runs), and their calls can disagree. Activity calls are given as the source filed them. The calls were made as follows, unless noted: active = hit-call score of the fitted dose curve at least 0.9, where 1 is the maximum; inconclusive = response in the unintended direction; inactive = score below 0.9.

Key:
[1] = target: human Peroxisome Proliferator-activated Receptor alpha (PPARa), PPARA (gene 5465) (UniProt Q07869); test: ATG_PPARa_TRANS: Attagene TRANS-FACTORIAL HepG2 Assay for human Peroxisome Proliferator-activated Receptor alpha (PPARa) (AID 2283001)
Outline: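 Exposure: 24 h, transiently transfected HepG2 cells. Endpoint: GAL4-UAS reporter mRNA, RT-PCR with capillary electrophoresis fluorescence. Baseline: DMSO; increases fitted.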

[2] = read-out: Intercellular Adhesion Molecule 1 (ICAM1), ICAM1 (gene 3383); test: BSK_3C_ICAM1: BioMAP Diversity Plus: 3C Assay for Intercellular Adhesion Molecule 1 (ICAM1) Biomarker Activity (AID 2283003; active = hit-call score of the fitted dose curve at least 0.9, where 1 is the maximum; inactive = score below 0.9); conditions: primary human endothelial cells (HUVEC); actives raise or lower the signal
Outline: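 ELISA read-out of ICAM-1; HUVEC (primary human), 3C system, 24 h post-dosing; bidirectional fit vs DMSO baseline.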

[3] = target: human Retinoic Acid Receptor beta (RARb), RARB (gene 5915) (UniProt P10826); test: ATG_RARb_TRANS: Attagene TRANS-FACTORIAL HepG2 Assay for human Retinoic Acid Receptor beta (AID 2283004)
Outline: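 Readout is reporter mRNA induction: RNA reverse-transcribed, PCR-amplified, FAM-labelled, HpaI-cut and resolved by capillary electrophoresis. Transiently transfected HepG2 cells carrying exogenous NR–Gal4 chimeras were dosed for 24 h; activity fitted upward relative to DMSO.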

[4] = target: Retinoic acid receptor alpha (Homo sapiens) (UniProt P10276); test: ATG_RARa_TRANS: Attagene TRANS-FACTORIAL HepG2 Assay for human Retinoic Acid Receptor alpha (RARa) (AID 2283005)
Outline: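 HepG2 cells transiently transfected with multiple reporter units expressing chimeric RARα-GAL4 fusion, with GAL4-UAS-driven reporters. After 24 h compound exposure, reporter mRNA induction quantified by RT-PCR and capillary electrophoresis with fluorescent labeling; gain-of-signal fitted relative to DMSO control.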

[5] = BSK_3C_Proliferation: Cell Proliferation Assessment in the BioMAP Diversity Plus: 3C Assay (AID 2283006; active = hit-call score of the fitted dose curve at least 0.9, where 1 is the maximum; inactive = score below 0.9;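 as to AC50: potency may reflect either rise or fall in cell number versus DMSO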); conditions: primary human endothelial cells (HUVEC)
Outline: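 HUVEC, sub-confluent; 48 h chemical exposure; 10% TCA fix, 0.1% SRB stain, A560 total protein. Gain or loss of signal fitted both directions vs DMSO control.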

[6] = target: Peroxisome proliferator-activated receptor gamma (Homo sapiens) (UniProt P37231); test: ATG_PPARg_TRANS: Attagene TRANS-FACTORIAL HepG2 Assay for human Peroxisome Proliferator-activated Receptor-gamma (PPARg) (AID 2283007)
Outline: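 After 24 h of chemical exposure, transfected HepG2 cells carrying PPARγ-Gal4 chimera reporter constructs are lysed for RNA. Reporter transcripts are measured by RT-PCR and capillary electrophoresis with fluorescent labelling, and gain of signal is fitted versus DMSO.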

[7] = target: Nuclear receptor subfamily 1 group I member 2 (Homo sapiens) (UniProt O75469); test: ATG_PXR_TRANS: Attagene TRANS-FACTORIAL HepG2 Assay for human Pregnane X Receptor (PXR) (AID 2283008)
Outline: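 HepG2 transfected (FuGene 6) with GAL4-UAS reporter units + PXR-Gal4 chimera; dosed 24 h. Total RNA → oligo(dT) RT → PCR → 6-FAM primer extension → HpaI cut → CE. Gain-of-signal vs DMSO.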

[8] = target: human Retinoic Acid Receptor gamma (RARg), RARG (gene 5916) (UniProt P13631); test: ATG_RARg_TRANS: Attagene TRANS-FACTORIAL HepG2 Assay for human Retinoic Acid Receptor gamma (RARg) (AID 2283009)
Outline: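 Readout: reporter transcript levels via RT-PCR, 6-FAM primer-extension labelling, HpaI digestion and capillary electrophoresis. Cells: HepG2 carrying transfected RARg-GAL4 chimera plus UAS reporter set. Dosing 24 h; DMSO negative control.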

[9] = target: human RAR-related Orphan Receptor gamma (RORg), RORC (gene 6097) (UniProt P51449); test: ATG_RORg_TRANS: Attagene TRANS-FACTORIAL HepG2 Assay for human RAR-related Orphan Receptor gamma (RORg) (AID 2283011)
Outline: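 Transient MRTU transfection of HepG2 (TRANS format, exogenous NR-Gal4 chimera). 24 h dosing. Total RNA → oligo(dT) RT → PCR → 6-FAM labelling → HpaI cut → CE. Gain vs DMSO.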

[10] = target: human Retinoid X Receptor beta (RXRb), RXRB (gene 6257) (UniProt P28702); test: ATG_RXRb_TRANS: Attagene TRANS-FACTORIAL HepG2 Assay for human Retinoid X Receptor beta (RXRb) (AID 2283013)
Outline: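 Read-out: reporter mRNA induction via RT-PCR plus capillary electrophoresis fluorescence, analysed as signal increase relative to DMSO. Cells were human HepG2, transiently transfected with GAL4-UAS reporter constructs and chimeric receptor-Gal4 fusions, dosed for 24 h.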

[11] = read-out: E-selectin (Homo sapiens) (UniProt P16581); test: BSK_3C_Eselectin: BioMAP Diversity Plus: 3C Assay for Eselectin Biomarker Activity (AID 2283015; active = hit-call score of the fitted dose curve at least 0.9, where 1 is the maximum; inactive = score below 0.9); conditions: primary human endothelial cells (HUVEC); actives raise or lower the signal
Outline: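 HUVEC, 3C stimulation; compound exposure 24 h; E-selectin by ELISA; gain- or loss-of-signal fitted bidirectionally vs DMSO baseline.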

[12] = read-out: Interleukin-1 alpha (IL1a), IL1A (gene 3552); test: BSK_BE3C_IL1a: BioMAP Diversity Plus: BE3C Assay for Interleukin-1 alpha (IL1a) Biomarker Activity (AID 2283016; active = hit-call score of the fitted dose curve at least 0.9, where 1 is the maximum; inactive = score below 0.9); conditions: primary human bronchial epithelial cells; actives raise or lower the signal
Outline: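 ELISA read-out of IL-1a from human lung bronchial epithelial primary cells, 24 h post-dose. Gain or loss of signal fitted relative to DMSO negative control.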

[13] = read-out: Monocyte Chemoattractant Protein-1 (MCP1), CCL2 (gene 6347); test: BSK_3C_MCP1: BioMAP Diversity Plus: 3C Assay for Monocyte Chemoattractant Protein-1 (MCP1) Biomarker Activity (AID 2283017; active = hit-call score of the fitted dose curve at least 0.9, where 1 is the maximum; inactive = score below 0.9); conditions: primary human endothelial cells (HUVEC); actives raise or lower the signal
Outline: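 HUVEC, 3C system; 24 h chemical exposure; MCP-1 by ELISA; bidirectional curve fit vs DMSO baseline.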

[14] = read-out: Monocyte Chemoattractant Protein-1 (MCP1), CCL2 (gene 6347); test: BSK_4H_MCP1: BioMAP Diversity Plus: 4H Assay for Monocyte Chemoattractant Protein-1 (MCP1) Biomarker Activity (AID 2283018; active = hit-call score of the fitted dose curve at least 0.9, where 1 is the maximum; inactive = score below 0.9); conditions: primary human endothelial cells (HUVEC); actives raise or lower the signal
Outline: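 HUVEC primary cells, 24 h post-dose, MCP-1 by ELISA. Gain or loss of signal fitted bidirectionally vs DMSO baseline. Cytotoxicity: SRB stain (0.1% after 10% TCA fixation), read 560 nm, parallel cultures.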

[15] = read-out: Human Leukocyte Antigen - DR isotype (HLADR), HLA-DRA (gene 3122); test: BSK_3C_HLADR: BioMAP Diversity Plus: 3C Assay for Human Leukocyte Antigen - DR isotype (HLADR) Biomarker Activity (AID 2283019; active = hit-call score of the fitted dose curve at least 0.9, where 1 is the maximum; inactive = score below 0.9); conditions: primary human endothelial cells (HUVEC); actives raise or lower the signal
Outline: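 HUVEC, 3C stimulation, 24 h post-dose; HLA-DR by ELISA; bidirectional curve fit vs DMSO baseline; gain or loss of signal scored.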

[16] = read-out: Interleukin-8 (IL8), CXCL8 (gene 3576); test: BSK_3C_IL8: BioMAP Diversity Plus: 3C Assay for Interleukin-8 (IL8) Biomarker Activity (AID 2283020; active = hit-call score of the fitted dose curve at least 0.9, where 1 is the maximum; inactive = score below 0.9); conditions: primary human endothelial cells (HUVEC); actives raise or lower the signal
Outline: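 HUVEC, 3C stimulation; 24 h compound exposure; IL-8 read by ELISA; gain or loss of signal fitted relative to DMSO control.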

[17] = target: human RAR-related Orphan Receptor beta (RORb), RORB (gene 6096) (UniProt Q92753); test: ATG_RORb_TRANS: Attagene TRANS-FACTORIAL HepG2 Assay for human RAR-related Orphan Receptor beta (RORb) (AID 2283010)
Outline: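 HepG2, transient MRTU transfection (GAL4-UAS reporters, exogenous NR-Gal4 chimeras); 24 h compound exposure; total RNA → RT-PCR → 6-FAM primer extension → HpaI digest → CE fluorescence. Positive direction vs DMSO baseline.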

[18] = target: Retinoic acid receptor RXR-alpha (Homo sapiens) (UniProt P19793); test: ATG_RXRa_TRANS: Attagene TRANS-FACTORIAL HepG2 Assay for human Retinoid X Receptor alpha (RXRa) (AID 2283012)
Outline: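 Read-out: fluorescent reporter-transcript fragments quantified by capillary electrophoresis after RT-PCR. Transiently transfected HepG2 cells carrying GAL4-UAS reporters and NR-GAL4 chimeras were exposed to chemical for 24 h; activity scored as increase over DMSO.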

[19] = target: human Peroxisome Proliferator-activated Receptor delta (PPARd), PPARD (gene 5467) (UniProt Q03181); test: ATG_PPARd_TRANS: Attagene TRANS-FACTORIAL HepG2 Assay for human Peroxisome Proliferator-activated Receptor delta (PPARd) (AID 2283002)
Outline: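 Multiplexed trans-activation format: HepG2 liver cells expressing exogenous NR-Gal4 chimeras and GAL4-UAS reporters were exposed for 24 h. Reporter mRNA was detected by RT-PCR with capillary electrophoresis fluorescence; activity fitted as gain of signal relative to DMSO.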

[20] = target: human Thyroid Receptor alpha (THRa1), THRA (gene 7067) (UniProt P10827); test: ATG_THRa1_TRANS: Attagene TRANS-FACTORIAL HepG2 Assay for human Thyroid Receptor alpha (THRa1) (AID 2283014)
Outline: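 Transient HepG2 transfection, NR-Gal4 chimera driving GAL4-UAS reporters; 24 h compound exposure; total RNA, oligo(dT) RT, PCR, fluorescent primer extension, capillary electrophoresis. Upward direction vs DMSO control.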

Measured: AC50

Sequence of Nuclear receptor subfamily 1 group I member 2 (Homo sapiens) (O75469 whole entry, looked up, the tested form may be a part): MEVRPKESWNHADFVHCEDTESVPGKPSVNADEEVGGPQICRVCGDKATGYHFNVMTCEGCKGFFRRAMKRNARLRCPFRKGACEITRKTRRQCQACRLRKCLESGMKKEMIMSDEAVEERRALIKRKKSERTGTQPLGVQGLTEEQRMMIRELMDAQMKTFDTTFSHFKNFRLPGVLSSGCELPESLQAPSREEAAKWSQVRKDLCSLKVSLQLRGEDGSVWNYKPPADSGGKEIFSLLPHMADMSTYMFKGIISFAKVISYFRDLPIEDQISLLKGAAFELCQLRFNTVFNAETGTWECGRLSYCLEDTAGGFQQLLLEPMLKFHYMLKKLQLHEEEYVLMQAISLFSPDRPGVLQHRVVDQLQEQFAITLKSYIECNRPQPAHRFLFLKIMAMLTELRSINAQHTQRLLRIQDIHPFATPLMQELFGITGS
Sequence of human RAR-related Orphan Receptor beta (RORb), RORB (gene 6096) (Q92753 whole entry, looked up, the tested form may be a part): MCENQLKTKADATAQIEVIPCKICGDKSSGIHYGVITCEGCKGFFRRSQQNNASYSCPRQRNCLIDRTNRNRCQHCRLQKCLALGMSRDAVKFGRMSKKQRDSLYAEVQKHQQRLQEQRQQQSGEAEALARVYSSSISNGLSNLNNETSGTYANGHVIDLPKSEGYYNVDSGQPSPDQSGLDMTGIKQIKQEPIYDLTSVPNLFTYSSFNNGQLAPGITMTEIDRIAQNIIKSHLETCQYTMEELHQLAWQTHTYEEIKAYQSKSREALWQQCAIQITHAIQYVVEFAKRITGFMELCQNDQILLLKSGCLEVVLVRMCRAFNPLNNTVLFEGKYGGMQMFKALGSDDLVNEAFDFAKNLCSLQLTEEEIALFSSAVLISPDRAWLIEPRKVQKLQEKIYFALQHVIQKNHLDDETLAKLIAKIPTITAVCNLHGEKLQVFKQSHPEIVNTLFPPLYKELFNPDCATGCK
Sequence of E-selectin (Homo sapiens) (P16581 whole entry, looked up): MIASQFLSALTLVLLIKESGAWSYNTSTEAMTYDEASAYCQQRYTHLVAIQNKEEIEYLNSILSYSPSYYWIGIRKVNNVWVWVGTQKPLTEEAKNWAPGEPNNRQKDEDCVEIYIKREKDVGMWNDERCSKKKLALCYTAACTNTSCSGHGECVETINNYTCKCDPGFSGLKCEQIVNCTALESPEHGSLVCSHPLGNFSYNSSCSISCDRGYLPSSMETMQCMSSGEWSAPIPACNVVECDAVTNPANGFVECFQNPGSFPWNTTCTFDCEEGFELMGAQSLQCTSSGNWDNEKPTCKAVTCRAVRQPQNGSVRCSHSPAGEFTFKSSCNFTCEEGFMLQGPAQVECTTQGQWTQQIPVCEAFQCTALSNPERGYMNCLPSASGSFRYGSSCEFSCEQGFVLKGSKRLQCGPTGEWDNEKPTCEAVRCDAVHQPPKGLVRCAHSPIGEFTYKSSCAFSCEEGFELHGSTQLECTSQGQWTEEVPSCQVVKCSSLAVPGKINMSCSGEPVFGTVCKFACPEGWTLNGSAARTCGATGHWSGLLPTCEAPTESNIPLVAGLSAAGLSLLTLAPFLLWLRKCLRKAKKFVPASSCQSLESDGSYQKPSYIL
Sequence of human Retinoid X Receptor beta (RXRb), RXRB (gene 6257) (P28702 whole entry, looked up, the tested form may be a part): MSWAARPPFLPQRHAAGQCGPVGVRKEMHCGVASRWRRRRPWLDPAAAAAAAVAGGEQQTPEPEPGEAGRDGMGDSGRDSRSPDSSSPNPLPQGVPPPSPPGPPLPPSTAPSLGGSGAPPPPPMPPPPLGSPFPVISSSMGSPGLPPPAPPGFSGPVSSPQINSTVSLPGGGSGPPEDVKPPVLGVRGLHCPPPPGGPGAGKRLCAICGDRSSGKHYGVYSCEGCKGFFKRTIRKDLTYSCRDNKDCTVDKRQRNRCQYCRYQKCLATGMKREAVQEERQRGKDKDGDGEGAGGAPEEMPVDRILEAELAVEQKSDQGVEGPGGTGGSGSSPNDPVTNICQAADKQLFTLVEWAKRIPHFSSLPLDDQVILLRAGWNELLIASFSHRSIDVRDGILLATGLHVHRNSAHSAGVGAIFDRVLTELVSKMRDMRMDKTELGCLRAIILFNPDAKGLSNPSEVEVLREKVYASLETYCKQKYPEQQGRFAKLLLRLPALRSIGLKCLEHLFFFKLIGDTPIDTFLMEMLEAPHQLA
Sequence of human Peroxisome Proliferator-activated Receptor alpha (PPARa), PPARA (gene 5465) (Q07869 whole entry, looked up, the tested form may be a part): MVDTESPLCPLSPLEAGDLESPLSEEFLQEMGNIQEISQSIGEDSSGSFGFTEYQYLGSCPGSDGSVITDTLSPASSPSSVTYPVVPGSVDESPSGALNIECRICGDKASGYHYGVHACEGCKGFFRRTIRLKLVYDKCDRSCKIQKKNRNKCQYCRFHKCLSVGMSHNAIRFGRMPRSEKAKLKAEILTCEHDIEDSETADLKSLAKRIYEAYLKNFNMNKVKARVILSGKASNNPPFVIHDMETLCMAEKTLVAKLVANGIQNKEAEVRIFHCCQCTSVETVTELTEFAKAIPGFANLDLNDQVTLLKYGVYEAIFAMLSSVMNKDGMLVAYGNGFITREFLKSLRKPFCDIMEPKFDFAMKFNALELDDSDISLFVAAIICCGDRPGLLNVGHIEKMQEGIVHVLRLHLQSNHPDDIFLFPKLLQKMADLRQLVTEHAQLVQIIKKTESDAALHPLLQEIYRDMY
Sequence of human Thyroid Receptor alpha (THRa1), THRA (gene 7067) (P10827 whole entry, looked up, the tested form may be a part): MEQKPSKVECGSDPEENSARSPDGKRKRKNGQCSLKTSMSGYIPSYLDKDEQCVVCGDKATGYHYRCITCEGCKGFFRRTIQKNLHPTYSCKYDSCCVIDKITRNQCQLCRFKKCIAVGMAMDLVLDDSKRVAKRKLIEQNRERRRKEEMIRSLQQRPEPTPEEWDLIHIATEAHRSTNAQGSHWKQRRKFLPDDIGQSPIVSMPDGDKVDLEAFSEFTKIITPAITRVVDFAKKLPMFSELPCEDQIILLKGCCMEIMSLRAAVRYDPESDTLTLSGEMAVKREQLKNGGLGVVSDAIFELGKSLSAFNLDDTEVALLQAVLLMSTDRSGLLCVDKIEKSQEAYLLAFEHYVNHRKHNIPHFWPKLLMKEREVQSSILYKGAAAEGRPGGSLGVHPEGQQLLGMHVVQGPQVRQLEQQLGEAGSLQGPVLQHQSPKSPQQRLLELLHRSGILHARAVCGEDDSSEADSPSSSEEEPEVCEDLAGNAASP
Sequence of Retinoic acid receptor RXR-alpha (Homo sapiens) (P19793 whole entry, looked up, the tested form may be a part): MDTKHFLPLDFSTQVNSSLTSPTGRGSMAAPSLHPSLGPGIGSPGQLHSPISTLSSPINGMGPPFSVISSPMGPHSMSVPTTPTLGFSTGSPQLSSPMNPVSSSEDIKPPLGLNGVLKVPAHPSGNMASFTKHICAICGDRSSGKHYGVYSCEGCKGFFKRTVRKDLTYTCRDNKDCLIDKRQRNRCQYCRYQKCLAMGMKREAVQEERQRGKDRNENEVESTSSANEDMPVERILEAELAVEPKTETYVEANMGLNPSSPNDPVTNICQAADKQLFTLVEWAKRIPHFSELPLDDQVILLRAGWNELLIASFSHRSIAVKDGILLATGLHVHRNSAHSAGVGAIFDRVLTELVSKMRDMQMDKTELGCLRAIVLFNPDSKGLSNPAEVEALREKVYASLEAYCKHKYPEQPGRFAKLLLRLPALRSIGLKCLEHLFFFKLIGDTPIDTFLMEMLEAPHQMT
Sequence of human Retinoic Acid Receptor beta (RARb), RARB (gene 5915) (P10826 whole entry, looked up, the tested form may be a part): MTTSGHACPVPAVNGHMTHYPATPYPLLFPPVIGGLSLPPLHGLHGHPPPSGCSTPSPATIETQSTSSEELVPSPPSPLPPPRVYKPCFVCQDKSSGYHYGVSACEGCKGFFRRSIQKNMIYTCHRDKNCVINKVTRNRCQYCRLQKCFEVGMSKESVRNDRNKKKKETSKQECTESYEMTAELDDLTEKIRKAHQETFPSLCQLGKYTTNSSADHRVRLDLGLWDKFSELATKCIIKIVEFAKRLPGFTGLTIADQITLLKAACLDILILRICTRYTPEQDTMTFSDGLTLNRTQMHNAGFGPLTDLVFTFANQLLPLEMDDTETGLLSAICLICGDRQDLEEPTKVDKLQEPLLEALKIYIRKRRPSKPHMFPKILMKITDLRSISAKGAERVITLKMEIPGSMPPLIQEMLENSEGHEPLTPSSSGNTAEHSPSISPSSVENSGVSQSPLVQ
Sequence of Retinoic acid receptor alpha (Homo sapiens) (P10276 whole entry, looked up, the tested form may be a part): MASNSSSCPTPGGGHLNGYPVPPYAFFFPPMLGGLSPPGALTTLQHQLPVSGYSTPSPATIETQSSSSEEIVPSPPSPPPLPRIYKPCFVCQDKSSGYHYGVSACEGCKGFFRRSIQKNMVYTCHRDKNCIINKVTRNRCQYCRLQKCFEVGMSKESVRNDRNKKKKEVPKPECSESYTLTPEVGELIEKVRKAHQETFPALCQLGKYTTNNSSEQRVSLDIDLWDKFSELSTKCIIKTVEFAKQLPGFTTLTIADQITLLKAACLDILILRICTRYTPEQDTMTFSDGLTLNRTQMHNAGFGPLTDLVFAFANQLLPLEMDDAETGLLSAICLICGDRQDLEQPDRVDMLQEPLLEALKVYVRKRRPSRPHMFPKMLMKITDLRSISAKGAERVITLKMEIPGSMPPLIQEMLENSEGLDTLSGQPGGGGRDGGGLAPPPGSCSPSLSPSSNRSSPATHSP
Sequence of human Retinoic Acid Receptor gamma (RARg), RARG (gene 5916) (P13631 whole entry, looked up, the tested form may be a part): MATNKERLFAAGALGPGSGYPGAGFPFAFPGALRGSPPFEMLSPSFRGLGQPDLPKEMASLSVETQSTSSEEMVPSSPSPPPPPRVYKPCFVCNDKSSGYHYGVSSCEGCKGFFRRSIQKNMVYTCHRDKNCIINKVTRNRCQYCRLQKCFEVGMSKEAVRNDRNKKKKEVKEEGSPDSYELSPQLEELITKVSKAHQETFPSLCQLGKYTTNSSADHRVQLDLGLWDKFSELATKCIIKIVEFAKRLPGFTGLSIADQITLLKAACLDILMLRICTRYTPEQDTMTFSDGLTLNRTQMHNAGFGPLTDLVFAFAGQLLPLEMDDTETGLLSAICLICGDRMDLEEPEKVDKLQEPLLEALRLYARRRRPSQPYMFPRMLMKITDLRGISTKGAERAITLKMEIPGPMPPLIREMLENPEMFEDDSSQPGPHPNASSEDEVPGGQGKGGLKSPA

Cc1cc(C)c(O)c(C)c1
not listed: [17] | [18] | [19] | [20]
inactive: all other assays above

CCCCC(CC)COC(=O)CCCCC(=O)OCC(CC)CCCC (stereo unspecified)
active: [10] 49.1 µM
not listed: [9] | [19] | [20]
inactive: all other assays above

Oc1cccc(O)c1
not listed: [4] | [8] | [10] | [17] | [19] | [20]
inactive: all other assays above

ClC1=C(Cl)C(Cl)(Cl)C(Cl)=C1Cl
inactive: [1] | [19] | [6] | [7] | [8] | [18] | [10] | [20]
active: [2] 6.79 µM | [5] 3.29 µM | [10] 17.5 µM | [11] 7.17 µM | [12] 8.21 µM | [13] 7.92 µM | [14] 7.06 µM | [15] 4.6 µM | [16] 9.46 µM

O=C(O)c1ccccc1C(c1ccc(O)cc1)c1ccc(O)cc1
not listed: [6] | [19]
inactive: all other assays above

Nc1cccc2c(N)cccc12
not listed: [4] | [9] | [19]
inactive: all other assays above
